Measurements reported in ChEMBL document CHEMBL4513216, “Probing the Open Global Health Chemical Diversity Library for Multistage-Active Starting Points for Next-Generation Antimalarials” (ACS Infect Dis, 2020).
In all, about 69,000 compounds went through this assay and about 8,600 (12%) showed an effect of 50% or more. What follows is part of a selection rich in strong results, with near analogues and random picks from the rest.

tested on: Plasmodium berghei; experiment: Screen against P. berghei liver stage (PbLuc), transformed with Luciferase, at 10uM; format: functional, HepG2; details: tested at 10 uM

| SMILES | INHIBITION |
| --- | --- |
| FC1(F)CCNCC12CCN(c1cccnc1)C2 (configuration not stated) | 33% |
| Nc1ccnc(N2CCCC(CO)(Cc3cccc(Cl)c3)C2)n1 (configuration not stated) | 44.9% |
| Cc1cc(-c2cc(N)c(=O)n(CC(=O)NC3CCCCC3)n2)c(C)o1 | 13.835% |
| COc1cc(NCc2ccncc2)c(-c2nn[nH]n2)cc1OC | -34.6% |
| COCc1nc(C(=O)NS(=O)(=O)c2cc(Br)ccc2C)cs1 | 8.55% |
| Cc1ccc(NC2CCN(C(=O)c3ccncc3)CC2)nn1 | -39.7% |
| CN(C(=O)c1cccc(NCc2cccs2)c1)C(C1CC1)C1CC1 | 64.8% |
| CN(C)CC1(O)CCCN(C(=O)Cc2ccc(Cl)c(Cl)c2)C1 (configuration not stated) | 52.2% |
| CC(C)c1nc(CC(=O)Nc2cnccc2O)cs1 | 29.4% |
| Nc1nnc(SCC(=O)NCC(O)c2ccccc2)s1 (configuration not stated) | -17.2% |
| Cc1nc2ccc(CN3CC4(CCOC4)CCC3=O)cc2[nH]1 (configuration not stated) | 67.4% |
| Cn1ccc(C(=O)N2CCCC2c2cc[nH]n2)n1 (configuration not stated) | 21.925% |
| COc1ccc(C)cc1-c1csc(N)c1C#N | 1.86% |
| Cc1cccc(C)c1Oc1ncccc1CNC(=O)C1COC(=O)N1 (configuration not stated) | 53.8% |
| O=C(Nc1cnn(Cc2ccc(Cl)cc2)c1)N1CCCC1CO (configuration not stated) | -31.1% |
| CC(C)n1ccc2ccc(C(=O)NC3CN4CCC3CC4)cc21 (configuration not stated) | 58.2% |
| CC(C(=O)NCC(C)(C)c1ccc2c(c1)OCO2)n1ccnc1 (configuration not stated) | 29.8% |
| CCC(C(=O)NCCc1ccn(-c2ccccc2)n1)N1CCCC1=O (configuration not stated) | -21% |
| Cc1cc(CCC(=O)Nc2nncs2)nc(C2CCCN2)n1 (configuration not stated) | 5.11% |
| Cc1nn(C)cc1CN(C)c1nccc(-c2cn(C)nc2C)n1 | 28% |
| CCC1CCCN(Cc2nc(N)c3ccccc3n2)C1 (configuration not stated) | 36.75% |
| Cc1nn(C)cc1-c1ccnc(N(C)Cc2ccc(F)cc2)n1 | 30.1% |
| Cc1nc(Nc2cnccn2)cc(C2CCCN2C2CCOCC2)n1 (configuration not stated) | 25.6% |
| CC(Cn1ccnc1)NC(=O)NCc1ccc2c(c1)OCCO2 (configuration not stated) | -9.76% |
| CCOCCNC(=O)c1ccn(S(=O)(=O)c2ccc(C)cc2)c1 | 13.5% |
| CCOc1ccc2c(c1)C=C(C(=O)NC(C)Cn1cccn1)CO2 (configuration not stated) | 2.91% |

| SMILES | INHIBITION |
| --- | --- |
| Cc1nn(C)c(N(C)C)c1CNC1CCOc2c(Cl)cccc21 (configuration not stated) | -17.7% |
| COCC(C)(C#N)NC(=O)c1cn(-c2cccc(Cl)c2F)nn1 (configuration not stated) | 55.6% |
| CCC1CCCCN1C(=O)CCn1cnc2sccc2c1=O (configuration not stated) | 25.4% |
| Cc1ccc(C(CNCc2ccc(C#N)cc2)N2CCOCC2)s1 (configuration not stated) | 69.7% |
| CN(C)C(=O)c1n[nH]c2c1CN(CC1CCC1)C2 | 30.5% |
| CCCS(=O)(=O)CC(=O)N1CCCC1c1noc(C2CC2)n1 (configuration not stated) | 97.2% |
| Cc1cc(NC(=O)CN2CCC(N(C)Cc3ncc(C)o3)C2)n(C)n1 (configuration not stated) | -29.9% |
| CN(C)C(C(=O)N1CCC(c2ncc[nH]2)CC1)c1ccc2c(c1)OCO2 (configuration not stated) | 14.3% |
| Cc1cscc1C(=O)Nc1cc(CSCCO)ccn1 | 52.2% |
| CCn1cc(C(=O)NC2CCN(S(C)(=O)=O)CC2)c2ccccc21 | 2.37% |
| O=C(c1cc(F)ccc1O)N1CCN(C2CCOCC2)CC1 | 3.84% |
| COCc1noc(Cc2cc(Cl)c3c(c2)OCCCO3)n1 | -69.2% |
| CN(Cc1cccnc1)[C@@H]1CN(Cc2ccccn2)[C@@H]2CCCO[C@H]12 | 30.3% |
| CCc1ccc(NC(=O)Nc2c(O)oc3ccccc3c2=O)cc1 | -11.4% |
| CO[C@@H]1CCN(Cc2c(C)noc2C)[C@@H]2CN(Cc3cccnc3)C[C@@H]21 | 22.6% |
| Cc1nc(C2CCCN2C(=O)CCCn2cccn2)no1 (configuration not stated) | -25.9% |
| Cc1cc(CN2C[C@@H]3CC[C@H]2CN(C2Cc4ccccc4C2)C3)on1 | 64.5% |
| CC(C)CN1CCCC(c2nc(O)c3cc(F)ccc3n2)C1 (configuration not stated) | 20.1% |
| Cc1n[nH]c2nc(-c3cccc(Cl)c3)cc(C(=O)O)c12 | -1.99% |
| Cc1ncc(CN)c(-c2cn(C)c3ccccc23)n1 | 9.05% |
| CCc1[nH]c2c(CNc3nc(C)cc(NC)n3)cc(C)cc2c1C | 85.1% |
| Cc1nc[nH]c1CN1C[C@H]2CC[C@@H](C1)N(C(=O)CCn1cncn1)C2 | 40.2% |
| CC[S+](CC)[c-]1c(=O)[nH]c(=O)n(CCc2ccc(F)cc2)c1=O | -17.6% |
| Cc1cccc(C(C)C)c1NC(=O)NCCN(C(C)C)C(C)C | 56% |
| c1csc(-c2noc(CNC3CCc4ncnn4C3)n2)c1 (configuration not stated) | 0.65% |
| CS(=O)(=O)N[C@@H]1CN(Cc2ccc3ncccc3c2)C[C@H]1O | 23.9% |
